Most compounds without a hit are left out; they make up all but 7.3% or so of the library.
Luc counter: Kinase-Glo luciferase inhibition (counter-screen) | Q27757 | Kinase-Glo luciferase, ATP luminescence, 8 min | Potency, µM (titrated, usually from 38.3 µM), without a hit: at the top dose activity change, negative = inhibition, usual class: inhibitors | 0.28% of 200,000 active; further: on the % scale 0 is the no-effect control and ±100 the full control effect; nearly all actives have a fitted effect of over 60% in size
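Recombinant Kinase-Glo luciferase, 10 uM ATP (linear range), luciferin; imidazole pH 7.2 / KCl / MgCl2 / Tween / BSA buffer; 8 min RT; luminescence.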
NPC1 promoter act: NPC1 promoter activation. Huh7 NPC1 promoter luciferase reporter, 24 h. Potency, µM (highest dose often 9.22 µM), without a hit: top-dose activation, usual class: activators. 2.4% of 320,000 active. AID 485313; further: % of control where 0% means no effect; nearly all actives have a fitted effect of over 60% in size
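Luminescence read-out of NPC1 promoter-driven luciferase in stably transfected Huh7 cells; compounds delivered in DMSO and left 24 h at 37C, 5% CO2, qHTS titration format.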
Rab9 prom act: activates the Rab9 promoter | Potency, µM (titrated, usually from 9.22 µM), without a hit: at the highest dose activation, negative = inhibition, actives largely listed as activators | Huh7 Rab9 promoter-luciferase reporter, luminescence, 24 h | 2.8% of 320,000 active; further: % of control where 0% means no effect; nearly all actives have a fitted effect of over 60% in size
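Huh7 cells stably carrying Rab9 promoter–luciferase reporter, plated 1500 cells/well, compound added after 2 h and incubated 24 h at 37 °C; luciferase luminescence then read after 10 min with detection reagent.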
FLuc counter: counter-screen for miR-21 project: firefly luciferase inhibitors or activators; P08659; purified FLuc, Km substrates, luminescence inhibition; Potency, µM (titrated, usually from 57.5 µM), for the others: at the highest dose activity change, negative = inhibition, usual class: inhibitors; 6.9% of 360,000 active; AID 588342;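 further: plate controls were vehicle for no effect and reference inhibitor for full effect; nearly all actives have a fitted effect of over 55% in size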
Target sequence (P08659 whole entry, looked up): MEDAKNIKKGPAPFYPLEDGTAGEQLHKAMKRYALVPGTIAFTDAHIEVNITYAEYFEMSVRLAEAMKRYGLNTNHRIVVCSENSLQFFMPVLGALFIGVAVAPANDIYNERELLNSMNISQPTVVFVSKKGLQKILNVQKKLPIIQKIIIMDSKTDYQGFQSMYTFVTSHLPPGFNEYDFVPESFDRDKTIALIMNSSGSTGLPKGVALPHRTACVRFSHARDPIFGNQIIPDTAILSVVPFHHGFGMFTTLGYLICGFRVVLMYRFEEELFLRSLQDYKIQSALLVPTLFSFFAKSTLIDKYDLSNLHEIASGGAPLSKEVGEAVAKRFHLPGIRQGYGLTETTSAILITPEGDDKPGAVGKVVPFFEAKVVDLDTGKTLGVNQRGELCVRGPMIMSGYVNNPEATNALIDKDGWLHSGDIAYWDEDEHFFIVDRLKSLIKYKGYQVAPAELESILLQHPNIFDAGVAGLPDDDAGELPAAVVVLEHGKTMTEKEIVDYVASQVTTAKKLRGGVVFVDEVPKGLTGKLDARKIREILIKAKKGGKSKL
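Purified P. pyralis luciferase (10nM final) with 10uM D-luciferin and 10uM ATP (Km levels) in 50mM Tris acetate pH 7.5, 10mM Mg acetate, 0.01% Tween-20, 0.05% BSA; qHTS 6-point titration, ~60 µM downward; luminescence read.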
SMN2 splice up: increases expression of the SMN2 splice variant | HEK293 SMN2-luciferase splicing reporter, luminescence, 30-36 h | 2.8% of 210,000 active | Potency, µM (series often up to 46.1 µM), for the others: top-dose activity change, positive = activation, most hits filed as activators; further: % of control where 0% means no effect; nearly all actives have a fitted effect of over 55% in size
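HEK293 cells carry an SMN2 […]–luciferase reporter in which exon 7 inclusion puts luciferase in frame. Cells were plated 10-12 h before compound addition, then incubated 30-36 h at 37C. ONE-Glo luminescence was read; sodium butyrate at 4.5 mM final served as control.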
ELG1 genotoxic: genotoxicity induction in ELG1-luciferase HEK293T cells; HEK293T ELG1-luciferase reporter, luminescence, 16 h; Potency, µM (titrated, usually from 46 µM), inactives show at the highest dose activity change, positive = activation, usual class: activators; AID 504466; 1.3% of 330,000 active; further: % of control where 0% means no effect; nearly all actives have a fitted effect of over 60% in size
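Cells (2,000/well) expressing the ELG1-luciferase fusion are dosed by pin tool and kept 16 hr at 37 °C, 5% CO2. Signal comes from ONE-Glo luciferase reagent after 30 min at room temperature.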
The depositor's hits bear a star; u = inconclusive; x = not tested or not shown; [ ] = remark or other dose. The call rests on the fitted dose curve; in most records, active means well fitted curve in the direction sought with a large enough effect; inconclusive means small, poorly fitted or top-dose-only effect, or another doubt; inactive means no such curve, though single readings can be large; an effect the other way counts as inactive or inconclusive. Potency means the concentration at half of the fitted maximal effect.

SMILES	Luc counter	NPC1 promoter act	Rab9 prom act	FLuc counter	SMN2 splice up	ELG1 genotoxic
COC(=O)c1sc(NC(=S)NC(=O)c2ccccc2)nc1C	2.7%	u	2.51µM*	4.78µM*	-4.3%	u
Cc1ccc(NC(=O)CN(C)Cc2cccs2)cc1Cl	x	-2.6%	10.6%	u	x	4.5%
COc1ccc(C(=O)O/N=C(\N)c2ccccc2)cc1OC	x	2.82µM*	3.55µM*	10.7µM*	x	20.6µM*
Cc1ccc(N2C(=O)NC(NC(=O)C(C)(C)C)(C(F)(F)F)C2=O)cc1C (stereo unspecified)	2.5%	8.4%	-0.3%	3.2%	-2.1%	1.4%
COc1cc(C)ccc1OCC(=O)OCC(=O)c1cc(C)n(CC2CCCO2)c1C (stereo unspecified)	x	-0.4%	0.6%	u	x	3.0%
CCN(CC)S(=O)(=O)c1ccc2nc(NC(=O)c3ccco3)sc2c1	-1.9%	16.3%	7.9%	19µM*	12.2%	3.7%
COCCn1c(/C=C/c2ccccc2)nc2ccccc21	u	2.24µM*	2µM*	1.69µM*	11.2µM*	u
COc1ccccc1OCCNC(=O)C(CCSC)NC(=O)c1ccccc1Cl (stereo unspecified)	x	-3.8%	-0.9%	3.8%	x	5.1%
OC1CCN(c2c3c(nc4cc(-c5cccc(F)c5)nn24)CCCC3)CC1	-0.9%	1.3%	7.6%	u	28.9%	-0.1%
Cc1cccc(NC(=O)Cn2c(/C=C/c3ccccc3)nc3ccccc32)c1	x	12.2%	23.4%	3.01µM*	x	23.1µM*
CC(=O)Nc1ccc(-c2nc3ccc(NC(C)=O)cc3o2)cc1	x	2.51µM*	2µM*	u	x	u
COc1ccc(/C=N/NC(=O)CO/N=C(\C)c2cccs2)cc1	1.8%	-3.0%	-7.8%	u	-35.6%	10.3%
CC(C)[C@H](NC(N)=O)C(=O)Nc1ccc(Oc2ccccc2)cc1	-1.4%	-2.4%	-1.3%	-2.3%	-14.8%	-6.2%
O=C(O)CSc1c2c(nc3cc(C(=O)N4CCCC4)ccc13)CCCC2	11.1%	-3.6%	-0.8%	-2.1%	0.9%	5.9%
CCCOc1ccc(Cl)cc1/C=C1/C(=O)ON=C1C	x	6.1%	2.9%	-19.8%	x	-1.0%
O=C(NCCCn1ccnc1)/C(=C/c1ccc(Cl)cc1)NC(=O)c1ccccc1	x	-2.7%	1.0%	0.8%	x	-3.7%
CCOc1ccc(C(=O)CSc2nnc3ccccn23)cc1	3.3%	2µM*	1.12µM*	3.01µM*	-1.8%	20.6µM*
O=C(O)CCCC(=O)Nc1cccc(C(=O)Nc2ccccc2C(=O)O)c1	0.6%	-1.1%	-6.8%	u	x	1.7%
COc1ccc(C)cc1NC(=O)c1ccc(S(=O)(=O)N2CCOCC2)cc1	-3.3%	-0.5%	1.4%	2.1%	-9.8%	2.9%
CC1CCN(C(=O)c2cc(-c3ccc4c(c3)OCO4)on2)CC1	x	0.631µM*	1.12µM*	2.69µM*	x	2.91µM*
Cc1cc(-c2nnc(SCC(=O)Nc3ccccc3Cl)n2C)no1	x	-2.7%	-1.1%	-1.6%	x	-2.3%
CCOc1ccc(OCCn2nnc3ccccc3c2=O)cc1	-8.9%	3.55µM*	2.82µM*	13.5µM*	15.8µM*	18.3µM*
Cc1ccc(C(=O)Nc2nc(C)c(C)s2)o1	u	u	3.16µM*	6.75µM*	14.1µM*	u
O=C(O)c1ccccc1-c1ccccc1C(=O)Nc1ccc(F)cc1	x	-1.3%	-3.9%	0.0%	x	0.1%
Cc1ccc(N=C2NC(=O)/C(=C\c3ccco3)S2)cc1	-2.8%	u	u	16.9µM*	16.2%	u
Cc1ccc(S(=O)(=O)Nc2cc3c(cc2NCc2ccccc2)n(C)c(=O)n3C)c(C)c1	x	x	x	u	10µM*	x
CCOC(=O)c1sc(N/N=C/c2ccc(N(C)C)cc2)nc1C	x	25.1%	u	10.7µM*	x	13.2%
CCC(=O)Nc1ccc(C(=O)c2ccccc2)cc1	1.8%	12.5%	u	u	5.9%	5.5%
C/C(=N\NC(=O)c1c(Cl)cnn1C)c1cccc(NC(=O)c2ccc(C)cc2)c1	x	u	u	2.39µM*	x	4.0%
COc1ccccc1C(=O)/C=C/c1ccc(N2CCCCC2)c([N+](=O)[O-])c1	0.0%	u	u	6.01µM*	-84.1%	u
